Screening results: PubChem BioAssay, National Center for Advancing Translational Sciences (NCATS)
Most compounds without a hit are left out; they make up all but 6.2% or so of the library.
ATXN viability: cell viability loss in ATXN counter-screen | Potency, µM (top dose mostly 56.7 µM), hits mostly cytotoxic | 400,000 compounds, 0.49% hits | AID 651635 | S2 cells (HEK-293 line with an ATXN2-luciferase reporter) viability, CellTiter-Fluor protease fluorescence, 24 h; further: nearly all actives have a fitted effect of over 40% in size
KB-V1 MDR tox: kills drug-selected multidrug resistant KB-V1 cells. KB-V1 MDR cells viability, CellTiter-Glo, 72 h. Potency, µM (top dose mostly 46.1 µM), usual class: cytotoxic. 400,000 compounds, 3.4% hits. AID 1347076; further: on the % scale 0 is the no-effect control and ±100 the full control effect; nearly all actives have a fitted effect of over 60% in size
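Cytotoxicity via CellTiter-Glo luminescence after 72 h compound exposure at 37 degrees C. Cells: drug-selected KB-V1 line, DMEM phenol-red free plus 10% FBS. Compounds tested at multiple concentrations; normalized data fitted to concentration-effect curves.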
HT1080-NT tox: kills 2HG-producing HT-1080-NT fibrosarcoma cells. HT-1080-NT fibrosarcoma viability, CellTiter-Glo ATP luminescence, 48 h. Potency, µM (titrated, usually from 46.1 µM), inactives show at the top dose activity, negative = less viability, most hits filed as cytotoxic. 360,000 compounds, 1.6% hits. AID 686970;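 further: NT is the 2HG producing partner of a matched IDH1 knockdown line; 0% = DMSO-treated cells and -100% = media-only wells without cells; nearly all actives have a fitted effect of over 55% in size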
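Read-out is CellTiter-Glo luminescence after 10 minutes at room temperature, following 48 hours' compound treatment of HT-1080-NT cells (750 cells/well, RPMI, 5% FBS, 37 degrees C).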
ATXN2 expr inh: reduces ATXN2 reporter expression in HEK-293 cells; HEK-293 ATXN2-luciferase reporter, luminescence, 24 h; Potency, µM (highest dose often 57 µM), for the others: top-dose activity change, negative = inhibition, actives largely listed as inhibitors; 360,000 compounds, 0.72% hits; further: on the % scale 0 is the no-effect control and ±100 the full control effect; nearly all actives have a fitted effect of over 55% in size
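qHTS (up to 57 uM final) was run with 24 h compound exposure of reporter cells at 37 °C. Each well was multiplexed: SteadyGlo luminescence measured ATXN2-luciferase expression after a fluorogenic Gly-Phe-AFC viability readout (25 uM final).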
HT1080 IDH1KD tx: HT-1080 IDH1 knockdown cell toxicity (counter line). HT-1080 IDH1 knockdown viability, ATP luminescence, 48 h. Potency, µM (series often up to 46.1 µM), inactives show top-dose activity, negative = toxicity, actives largely listed as cytotoxic. 360,000 compounds, 2% hits. AID 686971;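 further: 0% = DMSO wells and -100% = cell-free medium wells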
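Knockdown cells (IDH1KD HT-1080) received compounds 2 h after plating at 750 cells/well and were kept 48 h at 37 °C in 5% FBS RPMI. A CellTiter-Glo luminescence read gave % activity for curve fitting.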
KB-3-1 cytotox: kills parental KB-3-1 adenocarcinoma cells | AID 1347075 | Potency, µM (top dose mostly 46.1 µM), most hits filed as cytotoxic | 400,000 compounds, 1.4% hits | KB-3-1 viability, CellTiter-Glo ATP luminescence, 72 h; further: on the % scale 0 is the no-effect control and ±100 the full control effect; nearly all actives have a fitted effect of over 60% in size
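Cytotoxicity measured as CellTiter-Glo luminescence after 72 h at 37 C. Compound titrations were pinned onto drug-naive KB-3-1 parental adenocarcinoma cells grown in DMEM with 10% FBS, and normalized data fitted to concentration-response curves.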
* marks the source's active call; other numbers are inactive results; i = inactive; ? = inconclusive; / = not tested or not shown; [ ] = dose if it differs, or a comment. The call rests on the fitted dose curve; in most records, active means well fitted curve in the direction sought with a large enough effect; inconclusive means small, poorly fitted or top-dose-only effect, or another doubt; inactive means no such curve, though single readings can be large; an effect the other way counts as inactive or inconclusive. Potency means the concentration at half of the fitted maximal effect.

SMILES	ATXN viability	KB-V1 MDR tox	HT1080-NT tox	ATXN2 expr inh	HT1080 IDH1KD tx	KB-3-1 cytotox
Cc1cc(C)c2nc(NC(=O)c3ccc([N+](=O)[O-])o3)sc2c1	i	i	11%	-14%	-18%	i
COc1cc(-c2cc(C)c3cccc(OC)c3n2)cc2c1OCCN(C(=O)CC1NC(=O)c3ccccc31)C2 (stereo not given)	i	/	/	/	/	/
CCC(C)NC(=O)Cn1c(=O)n(-c2cc(OC)cc(OC)c2)c(=O)c2ccccc21 (stereo not given)	i	?	/	12%	/	i
COc1ccc(C(OCC(O)CNCCc2ccccc2)c2ccc(OC)cc2)cc1 (stereo not given)	?	16µM*	23µM*	?	23µM*	?
CC(NS(=O)(=O)c1ccccc1[N+](=O)[O-])c1ccccn1 (stereo not given)	/	i	/	/	/	?
COC(=O)c1cc2c(cc1NC(=O)c1cnn(-c3ccccc3)c1-n1cccc1)OCO2	i	i	/	1%	/	i
CCc1ccc(CCC(=O)Nc2ncc(Cc3ccccc3Cl)s2)o1	i	i	6.5µM*	-10%	4.6µM*	?
COc1cccc2sc(N(CCCN(C)C)C(=O)c3ccc(S(=O)(=O)N4CCCc5ccccc54)cc3)nc12	?	?	18µM*	?	?	?
N#CC1=C(SCC(=O)NCc2ccccc2)NC(=O)CC1c1ccco1 (stereo not given)	i	i	-5%	3%	0%	i
COCCCN1C(=O)C(CC(=O)NCc2cccc3ccccc23)CC(C(=O)N2CCCCCC2)=C1C (stereo not given)	/	10µM*	-2%	/	-8%	/
CCc1ccc(-n2cc(-c3ccc(F)cc3)[n+]3c2SCCC3)cc1	i	i	?	?	?	9.2µM*
CCCOc1c(OC)cccc1C1CC(=O)Nc2cc3c(cc21)OCO3 (stereo not given)	i	16µM*	?	-28%	-9%[9.24 µM]	10µM*
Cc1cccc(OCCCc2c(C)n[nH]c2C)c1	i	18µM*	1%	-14%	-29%	?
Cc1ccccc1NC(=O)CS(=O)(=O)c1cccc2nsnc12	i	i	/	0%	/	i
COc1ccc(C(=O)NC(=C(Cl)Cl)S(=O)(=O)c2ccc(C)cc2)cc1	i	?	?	?	?	?
S=C(Nc1ccc(Cl)cc1)NC1CC2CCC(C1)N2Cc1ccccc1 (stereo not given)	i	?	?	-39%[11.3 µM]	18µM*	?
Cc1cc(C)c(NC(=O)CSc2nc3ccccc3c3nc(-c4ccccc4)nn23)c(C)c1	i	i	/	15%	/	i
CCOC(=O)N1CCN(C2=C(NS(=O)(=O)c3ccc(C)cc3)C(=O)c3ccccc3C2=O)CC1	32µM*	?	?	/	?	i
CCOC(=O)c1c(-c2ccccc2)csc1NC(=O)c1cc(-c2ccc(Cl)cc2)on1	i	i	/	0%	/	i
Cc1ccc2c(c1)N(C)/C(=C/c1cccc[n+]1CCO)S2	i	i	?	0%	?	1.8µM*
Cc1ccc(-n2nnnc2-c2cnc3cc4c(cc3c2C)OCO4)cc1	i	23µM*	0%	-8%	-4%	i
CCC1CCCCN1S(=O)(=O)c1ccc(N2CCCCS2(=O)=O)cc1 (stereo not given)	i	i	/	-7%	/	i
S=C(NCc1cccs1)Nc1ccccc1Cl	i	26µM*	0%	8%	5%	i
COc1cc(OC)c(NC(=O)N2CCc3c([nH]c4ccccc34)C2c2ccccc2F)cc1Cl (stereo not given)	i	i	/	-6%	/	i
COc1ccc(NC(=O)C2=C(C)Nc3nc(SCc4ccccc4C)nn3C2c2cc(OC)c(O)c(OC)c2)cc1 (stereo not given)	i	i	/	16%	/	i
SMILES	ATXN viability	KB-V1 MDR tox	HT1080-NT tox	ATXN2 expr inh	HT1080 IDH1KD tx	KB-3-1 cytotox
COC(=O)[C@@]12C[C@@H](CC(=O)NCC34CC5CC(CC(C5)C3)C4)C(=O)N(Cc3ccco3)C1=CCC(C)(C)C2	/	15µM*	21µM*	/	?	?
C=CC(=O)N=c1sc2ccccc2n1-c1ccccc1	/	7.3µM*	13µM*	18%[11.3 µM]	10µM*	15µM*
Fc1ccc(C2C3=C(Nc4ncnn42)c2ccccc2OC3c2ccncc2)cc1 (stereo not given)	i	i	?	-5%	-23%	i
CCCC1([C@H](O)C/C=C/[C@H]2[C@H](O)CC(=O)[C@@H]2CCCCCCC(=O)OC)CCC1	35µM*	/	/	/	/	/
COC(=O)CNC(c1ccccc1)c1cc(Cl)ccc1NC(=O)c1cccc(Cl)c1 (stereo not given)	i	5.2µM*	-3%	2%	-29%	i
CCC1=Nc2cc(C(=O)NCC3CCCO3)ccc2Sc2ccc(Br)cc21 (stereo not given)	?	6.5µM*	?	/	9.2µM*	6.5µM*
COc1cc(OC)cc(C(=O)NCC2Cc3cccc(-c4nc(C)cnc4C)c3O2)c1 (stereo not given)	i	/	/	/	/	/
CN(C)c1cc(-c2ccccc2)nc(-c2ccccc2)n1	i	i	10%	1%	15%	i
CC(C)NC(=O)[C@@H]1C[C@@H](Sc2ccccn2)CN1C1CCN(C)CC1	i	/	/	/	/	/
Cc1nn(C)cc1C(C(=O)NC1CCCCC1)N(C(=O)Cc1cccs1)c1ccc(C(C)C)cc1 (stereo not given)	i	2.9µM*	?	-11%	?	?
O=C(NC(CSCc1ccccc1)C(=O)N/N=C/c1ccc(O)cc1O)c1ccc([N+](=O)[O-])cc1 (stereo not given)	i	i	2.8µM*	3.2µM*	0.89µM*	?
Cc1cc(O)c(C(=O)/C=C/c2cccc([N+](=O)[O-])c2)c(=O)o1	i	i	1%	-4%	16%	i
CCc1cccc(CC)c1NC(=O)CN1C2CCCC1CC(NC(=O)Nc1cccc(OC)c1)C2 (stereo not given)	i	21µM*	?	3%	?	?
COc1ccccc1NS(=O)(=O)c1ccc(N/N=C(\C)C(C)C)c([N+](=O)[O-])c1	i	12µM*	-4%	-14%	-8%	?
CCn1c(=O)c(C(=O)Nn2c(C)nc3ccccc3c2=O)c(O)c2ccccc21	i	?	-7%	-15%	-10%	i
COc1ccc(/C=C2\CCCC3C2=NN(C(=O)CSc2ncn[nH]2)C3c2ccc(OC)cc2)cc1 (stereo not given)	i	i	?	-7%	?	i
